Compound activity (PubChem)
In the library only some 10% were active in any assay of this set; here they are far more common.
MCF10A rerep – inducers of DNA re-replication in MCF 10A breast cells; AID 624296; MCF 10A DNA re-replication, Hoechst nuclear intensity, 48 h; actives 2.9% (n = 350,000); Potency, µM (highest dose often 46.1 µM), for inactives: at the top dose activity, positive = re-replication, most hits filed as activators; also: % of control where 0% means no effect; nearly all actives have a fitted effect of over 50% in size
Gal4-VP16 FLuc – counter-screen for ROR gamma inhibitors: Gal4-VP16 reporter | Drosophila S2 Gal4-VP16 UAS-luciferase, luminescence, 20 h | Potency, µM (highest dose often 53.6 µM), without a hit: at the highest dose activity, negative = inhibition, hits mostly inhibitors | actives 3.5% (n = 310,000) | AID 2546;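 also: Gal4-VP16 expression switched on by copper sulfate through the metallothionein promoter; % is scaled to controls: 0 for no effect and ±100 for the full control effect; nearly all actives have a fitted effect of over 50% in size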
SW480 rerep – inducers of DNA re-replication in SW480 colon cancer cells. Potency, µM (top dose mostly 46.1 µM), for the others: at the top dose re-replication activation, most hits filed as activators. actives 1.8% (n = 340,000). AID 624297. SW480 DNA re-replication, Hoechst DNA content imaging, 48 h; also: % of control where 0% means no effect; nearly all actives have a fitted effect of over 55% in size
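Per well, 250 cells were exposed to pinned compound for 48 hr. Nuclear DNA was visualised with Hoechst (40 min, 37 C) and total object intensity recorded by fluorescence scanning.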
KB-3-1 tox – kills parental KB-3-1 adenocarcinoma cells | KB-3-1 viability, CellTiter-Glo ATP luminescence, 72 h | Potency, µM (highest dose often 46.1 µM), actives largely listed as cytotoxic | actives 1.4% (n = 400,000); also: % is scaled to controls: 0 for no effect and ±100 for the full control effect; nearly all actives have a fitted effect of over 60% in size
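Parental KB-3-1 viability, qHTS format: 72 h compound exposure, 37 °C; CellTiter-Glo; media-only wells and DMSO plates as controls; concentration-effect fits on corrected data.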
KB-V1 MDR tox – KB-V1 MDR subline cytotoxicity | AID 1347076 | KB-V1 MDR cells viability, CellTiter-Glo, 72 h | actives 3.4% (n = 400,000) | Potency, µM (series often up to 46.1 µM), hits mostly cytotoxic; also: % is scaled to controls: 0 for no effect and ±100 for the full control effect; nearly all actives have a fitted effect of over 60% in size
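KB-V1 cells (P-gp-expressing MDR subline of KB-3-1) in phenol-red-free DMEM with 10% FBS were exposed to library compounds over a concentration series for 72 h at 37 degrees C. Viability read by CellTiter-Glo luminescence; concentration-effect curves fitted after normalization.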
RORg inh – ROR gamma (mouse) transcription inhibition. P51450. Drosophila S2 Gal4-RORgamma UAS-luciferase reporter, 20 h. Potency, µM (titrated, usually from 53.6 µM), without a hit: top-dose activity change, negative = inhibition, actives largely listed as inhibitors. actives 5.4% (n = 310,000). AID 2551; also: % is scaled to controls: 0 for no effect and ±100 for the full control effect; nearly all actives have a fitted effect of over 60% in size
Target sequence (P51450 whole entry, looked up, the tested form may be a part): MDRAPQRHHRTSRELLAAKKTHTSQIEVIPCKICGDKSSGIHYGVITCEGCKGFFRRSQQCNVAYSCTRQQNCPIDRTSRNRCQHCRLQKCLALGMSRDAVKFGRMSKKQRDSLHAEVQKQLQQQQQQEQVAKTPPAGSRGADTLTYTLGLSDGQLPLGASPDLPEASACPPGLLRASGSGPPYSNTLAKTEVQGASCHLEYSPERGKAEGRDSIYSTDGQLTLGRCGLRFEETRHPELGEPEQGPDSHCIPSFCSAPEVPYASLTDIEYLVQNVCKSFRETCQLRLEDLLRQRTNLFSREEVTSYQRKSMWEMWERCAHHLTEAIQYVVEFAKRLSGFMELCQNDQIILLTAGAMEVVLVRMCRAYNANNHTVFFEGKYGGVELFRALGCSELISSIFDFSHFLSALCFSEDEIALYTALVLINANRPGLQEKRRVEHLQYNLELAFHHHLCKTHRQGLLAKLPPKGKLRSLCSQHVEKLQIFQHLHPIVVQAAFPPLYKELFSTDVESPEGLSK
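Drosophila S2 cells stably expressing Gal4-DBD/mouse RORγ fusion under metallothionein promoter plus UAS-luciferase; compound 1 h, then 700 uM CuSO4 induction for 20 h at ambient temperature; inhibition read as reduced luminescence.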
The depositor's hits bear a star; i = inactive; ? = inconclusive; nt = no result given; [ ] = another dose, or the depositor's remark. Calls follow the shape of the dose curve; as a rule, active = well fitted curve in the direction sought with a large enough effect; inconclusive = small, poorly fitted or top-dose-only effect, or another doubt; inactive = no such curve, though single readings can be large; an effect the other way counts as inactive or inconclusive. Potency is read from the fitted curve at half-maximal effect.

SMILES	MCF10A rerep	Gal4-VP16 FLuc	SW480 rerep	KB-3-1 tox	KB-V1 MDR tox	RORg inh
OC[C@@H]1CN(Cc2ccc3c(c2)OCO3)C[C@H](n2cnc3c(N4CCN(c5ccccc5)CC4)ncnc32)O1	nt	nt	nt	i	i	nt
Cc1ccc(-n2c(-c3cn(C)nc3C)n[nH]c2=S)cc1	nt	-7.3%	nt	nt	nt	10µM*
COc1ccc(/C=N/NC(=S)Nc2ccccc2[N+](=O)[O-])cc1O	?	3.16µM*	?	?	11.6µM*	5.62µM*
COc1ccc(-n2c(=O)c3c(c4cc(OC)ccc4n3C)n(CC(=O)N3CCCC3)c2=O)cc1	nt	nt	nt	i	i	nt
Cc1cc(C)c(C#N)c(SCc2ccccc2)n1	-1.4%	-4.4%	-1.9%	i	i	63.7%
Cc1cc(C)nc(NN=CC2=C(N3CCOCC3)/C(=C/c3ccc(Cl)cc3)CC2)n1	?	nt	20.6µM*	i	i	nt
O=C(OCC(=O)N1N=C(c2ccc(Cl)cc2)CC1c1ccco1)c1cccnc1 (centres undefined)	?	nt	14.2%	i	i	nt
COc1ccc(C(=O)Nc2cccc(C(=O)N3CCCC3)c2)cc1	-5.1%	-4.7%	-8.8%	i	20.6µM*	41.5%
C=CCNC(=O)CC(=O)N/N=C/c1cccs1	-5.8%	3.2%	5.3%	i	i	-2.2%
Cc1ccc(NC(=O)C2=C(O)CCn3c2nc2ccccc23)cc1	-5.8%	5.62µM*	0.2%	i	i	4.47µM*
CCCCc1ccc(NC(=S)NCc2ccccc2OC)cc1	5.1%	-29.9%[10 µM]	-4.9%	i	i	2µM*
CCCOc1cccc(-c2cc(-c3n[nH]c(=S)n3CC)c3ccccc3n2)c1	?	-20.1%	?	i	?	1.26µM*
O=C(Nc1cnn(C23CC4CC(CC(C4)C2)C3)c1)c1cnn2c(C(F)(F)F)cc(-c3ccco3)nc12	-14.6%	-8.3%	-15.0%	i	8.2µM*	?
CCOC(=O)c1cccc(NC(=O)c2cc(-c3ccc(Cl)s3)nc3ccccc23)c1	nt	nt	nt	i	i	nt
CCOC(=O)c1c(NC(=O)C2C3CCC(O3)C2C(=O)O)sc(C)c1-c1ccc(F)cc1 (centres undefined)	4.8%	-7.1%	-3.0%	i	?	?
CC1CCN(c2nc3ccc(C(=O)N4CCN(Cc5ccc6c(c5)OCO6)CC4)cc3s2)CC1	23.4%	7.08µM*	-13.3%	?	i	?
CN(C)/N=C/C=C1\CCC/C(=C/c2cccs2)C1=O	23.1µM*	?	?	i	?	13.1%
Cn1c(SCc2cccc(F)c2)nnc1-c1ccncc1	?	2.5%	-2.2%	i	i	7.7%
O=C(N/N=C/c1c(O)ccc2ccccc12)c1ccc(CO)nc1	?	6.31µM*	?	?	i	3.98µM*
COC(=O)c1ccc(C)c(NS(=O)(=O)c2ccc(OC)cc2)c1	?	-12.3%	0.259µM*	0.731µM*	1.03µM*	?
O=C(Nc1ccccc1)Nc1cc(OCC(F)(F)F)cc(OCC(F)(F)F)c1	20.6µM*	15.8µM*	15.1%	?	16.4µM*	?
O=C(CSc1nnc(-c2n[nH]c3ccccc23)n1-c1ccccc1)Nc1cccc(Cl)c1	-49.1%	-17.1%	3.8%	i	7.31µM*	2.2%
CC(C)c1ccccc1-n1c(SCc2cc(=O)oc3ccc4ccccc4c23)nnc1-c1cccnc1	18.9%	?	nt	?	20.6µM*	?
Cc1ccc(S(=O)(=O)c2cnc(SC(C)C(=O)Nc3ccccc3)[nH]c2=O)cc1 (centres undefined)	nt	nt	nt	i	i	nt
CCOC(=O)C1CCN(S(=O)(=O)c2cc(Br)cc3c2N(C(=O)CC)CC3)CC1	nt	nt	nt	i	i	nt
SMILES	MCF10A rerep	Gal4-VP16 FLuc	SW480 rerep	KB-3-1 tox	KB-V1 MDR tox	RORg inh
CCOc1ccc(C2=Nc3ccccc3C(c3ccc(N4CCOCC4)cc3)=NN2)cc1	16.4µM*	-3.8%	20.6µM*	16.4µM*	4.11µM*	25.7%
CCCn1c(COc2ccccc2OC)nc2ccccc21	-8.3%	?	-3.8%	i	i	10µM*
CCOc1ccc(Nc2sc(C(=O)c3ccc4c(c3)OCO4)c(N)c2S(=O)(=O)c2ccc(C)cc2)cc1	nt	nt	nt	i	i	nt
c1ccc(-c2noc(CSc3nnnn3C3CCCCC3)n2)cc1	3.2%	?	-5.5%	i	18.4µM*	?
COc1ccc2c(-c3ccccc3)cc(SCC(=O)NC3CCS(=O)(=O)C3)nc2c1 (centres undefined)	0.6%	-5.8%	-2.9%	i	i	11.2µM*
O=C(/C=C/c1ccco1)Nc1scc(-c2ccccc2)c1C(=O)O	-0.8%	?	-2.1%	?	i	10µM*
Cc1ccc(C2CC2C(=O)NNC(=S)Nc2cccc(Cl)c2)cc1 (centres undefined)	22.5%	-5.1%	-1.9%	i	i	-26.3%
O=C(Nc1nnc(C2CC2)o1)c1ccc(S(=O)(=O)N2CCCCC2)cc1	10.0%	0.562µM*	19.7%	?	i	0.891µM*
CCc1ccccc1NC(=O)C1CCN(c2nn3c(=O)cc(C)nc3s2)CC1	nt	nt	nt	i	i	nt
O=c1[nH]cnc2n[nH]nc12	nt	nt	nt	1.46µM*	?	nt
COc1cccc(Nc2nc(C(N)C3CCCCC3)cs2)n1 (centres undefined)	nt	nt	nt	i	i	nt
Cc1ccccc1-c1cc(-c2ccccc2O)on1	-4.4%	-26.9%	-6.3%	i	i	12.6µM*
c1ccc(-c2noc(CC3CCCCC3)n2)cc1	23.3%	-8.9%	4.8%	i	?	24.5%
Cc1cnccn1	nt	nt	nt	i	i	nt
CCOC(=O)C1(Cc2ccc(Cl)cc2)CCN(Cc2nccn2CC)CC1	16.6%	12.6µM*	21.6%	i	i	3.16µM*
Cc1ccc(NC(=S)C2=C(O)c3ccccc3N(C)S2(=O)=O)cc1	8.8%	17.8µM*	-3.9%	i	i	?
CCCCNC(=O)CCn1c(=O)c2ccccc2n(Cc2ccc(Cl)cc2)c1=O	-7.4%	-7.8%	?	i	14.6µM*	-3.8%[10 µM]
CCc1nc(C)cn1S(=O)(=O)c1cc(Br)ccc1OC	3.7%	3.1%	-1.0%	i	16.4µM*	-23.9%
Oc1ccc(N2CCN(c3ccnc4cc(Cl)ccc34)CC2)cc1	?	9.5%	?	16.4µM*	14.6µM*	-40.1%
Nc1nc(Cl)nc2c1ncn2[C@@H]1O[C@H](CO)[C@H](O)C1F (some centres undefined)	-1.1%	?	-2.7%	nt	nt	-11.0%[10 µM]
